Compound activity deposited in PubChem BioAssay by several laboratories.
Most compounds without a hit are left out; they make up all but 2.3% or so of the library.
SENP7 inh – inhibitors of human SENP7 protease; Q9BQF6; recombinant SENP7, Z-RLRGG-aminoluciferin luminescence, 40 min; inhibition, % at 5 µM; 330,000 tested, 1.5% active; AID 434973;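 active = inhibition above about 50% at the single test dose, limit read from the data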
Target sequence (Q9BQF6 706-1050 limits assumed): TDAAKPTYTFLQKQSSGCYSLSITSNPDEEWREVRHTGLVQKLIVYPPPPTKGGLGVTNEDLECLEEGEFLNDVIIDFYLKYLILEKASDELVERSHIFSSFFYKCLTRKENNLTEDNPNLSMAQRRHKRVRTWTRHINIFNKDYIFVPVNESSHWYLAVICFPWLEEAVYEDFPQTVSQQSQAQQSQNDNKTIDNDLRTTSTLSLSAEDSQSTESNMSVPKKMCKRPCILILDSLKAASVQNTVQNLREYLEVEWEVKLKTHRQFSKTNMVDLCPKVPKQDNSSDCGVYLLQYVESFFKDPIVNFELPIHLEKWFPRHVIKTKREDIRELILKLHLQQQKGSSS
LGR2 antag – blocks bursicon-induced cAMP signaling via Drosophila LGR2; HEK293 LGR2, CRE-luciferase, bursicon-stimulated, 4 h; inhibition, % at 9.99 µM; 380,000 tested, 0.35% active;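 active = drop in luminescence signal, shown as inhibition above about 50% in the replicate tests, limit read from the data, passing the limit was not always enough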;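 note: agonist challenge used bursicon conditioned medium at about half maximal strength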
SENP8 block-1 – SENP8 (human) protease inhibition | Q96LD8 | recombinant SENP8, Nedd8 substrate fluorescence | inhibition, % at 20 µM | 360,000 tested, 0.64% active | AID 602440; in the data active = inhibition mostly above about 40%, no sharp cut-off; inactive = mostly below about 27%
Target sequence (Q96LD8 whole entry, looked up): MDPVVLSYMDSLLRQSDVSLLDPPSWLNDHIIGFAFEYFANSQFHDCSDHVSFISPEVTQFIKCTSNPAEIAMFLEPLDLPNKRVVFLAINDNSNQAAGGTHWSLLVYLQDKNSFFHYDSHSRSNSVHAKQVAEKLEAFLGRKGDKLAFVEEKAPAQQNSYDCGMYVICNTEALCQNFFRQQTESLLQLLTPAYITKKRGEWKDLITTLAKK
SENP8 block-2 – inhibitors of human SENP8 protease; purified SENP8, Z-RLRGG-aminoluciferin cleavage, luminescence; Q96LD8; 330,000 tested, 1.2% active; inhibition, % at 10 µM; in the data active = inhibition above about 50%
SENP6 block – blocks the human protease SENP6; Recombinant SENP6 catalytic domain, aminoluciferin luminescence; inhibition, % at 10 µM; AID 2599; 330,000 tested, 1.8% active;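 active = inhibition above about 50% at the single tested dose, limit read from the data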
HSP90 inh – HSP90 refolding inhibition in rabbit reticulocyte lysate; luciferase refolding luminescence, 3 h; inhibition, % at 5.6 µM; 290,000 tested, 0.91% active;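 active = inhibition above the screen-wide mean plus 3 SD, computed separately per campaign, cut at about 16% in these data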;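 note: inhibitors lower the luminescence because luciferase stays unfolded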
Of the large screens only hits and unclear results are named; the others gave an inactive call.

CN1C2CCC1/C(=C/c1ccccn1)C(=O)/C2=C\c1ccccn1	LGR2 antag 102 (no result: SENP7 inh, SENP8 block-2, SENP6 block)
O=c1[nH]c2ccccc2n1C1CCN(C(c2cc3ccccc3o2)c2nnnn2Cc2ccccc2)CC1 (stereo not drawn)	LGR2 antag 72 (no result: SENP7 inh, SENP8 block-2, SENP6 block, HSP90 inh)
COC(=O)[C@@H]1[C@@H](CO)[C@@H]2Cn3c(ccc(-c4ccccc4F)c3=O)[C@H]1N2C(C)=O	none (no result: SENP7 inh, SENP8 block-1, SENP8 block-2, SENP6 block, HSP90 inh)
c1ccc(-c2cc(-c3ccccc3)[n+](-c3ccccc3)c(-c3ccccc3)c2)cc1	LGR2 antag 103
COC(=O)[C@H]1[C@H](CO)[C@H]2Cn3c(ccc(-c4cccc(F)c4)c3=O)[C@@H]1N2Cc1cccnc1	none (no result: SENP7 inh, SENP8 block-1, SENP8 block-2, SENP6 block, HSP90 inh)
CC1OC(OC2C=C3CCC4C(CCC5(C)C(c6ccc(=O)oc6)CCC45O)C3(C)CC2)C(O)C(OC2OC(CO)C(O)C(O)C2O)C1O (stereo not drawn)	LGR2 antag 85 (no result: SENP7 inh, SENP8 block-2, SENP6 block, HSP90 inh)
CCCCn1c(NC(=O)c2ccc(Br)o2)c(C(=O)OCC)c2nc3ccccc3nc21	SENP8 block-2 62, SENP6 block 75
Ic1ccccc1CN[C@@H]1C2CCN(CC2)[C@@H]1C(c1ccccc1)c1ccccc1	LGR2 antag 70 (no result: HSP90 inh)
CN1C(=O)NC(=O)/C(=C/c2ccc([N+](=O)[O-])s2)C1=O	SENP8 block-1 58 (no result: LGR2 antag)
Cc1cccc(C)c1-n1nnnc1C(c1cc2ccccc2o1)N1CCC(n2c(=O)[nH]c3ccccc32)CC1 (stereo not drawn)	LGR2 antag 78 (no result: SENP7 inh, SENP8 block-2, SENP6 block, HSP90 inh)
O=C(O)[C@@H]1[C@@H](CO)[C@@H]2Cn3c(ccc(-c4ccc(F)cc4)c3=O)[C@H]1N2CC1CCCCC1	none (no result: SENP7 inh, SENP8 block-1, SENP8 block-2, SENP6 block, HSP90 inh)
O=c1[nH]c2ccccc2n1C1CCN(C(CCc2ccccc2)c2nnnn2C2CCCC2)CC1 (stereo not drawn)	LGR2 antag 65 (no result: SENP7 inh, SENP8 block-2, SENP6 block, HSP90 inh)
O=C(O)c1nn(Cc2ccc(Cl)cc2Cl)c2ccccc12	LGR2 antag 63
O=c1c2ccccc2nc(/C=C/c2ccc([N+](=O)[O-])o2)n1-c1ccc(O)cc1	LGR2 antag 54
O=C(C1CC1)N1C[C@@H]2N[C@H](C1)[C@@H]2c1ccc(-c2ccncc2)cc1	LGR2 antag 65 (no result: SENP7 inh, SENP8 block-1, SENP8 block-2, SENP6 block, HSP90 inh)
Cn1ncnc2c(=O)n(C)c(=O)nc1-2	SENP7 inh 96, SENP8 block-1 101, SENP8 block-2 96, SENP6 block 95 (no result: LGR2 antag, HSP90 inh)
COc1ccc(C(c2nnnn2-c2c(C)cccc2C)N2CCC(n3c(=O)[nH]c4ccccc43)CC2)cc1 (stereo not drawn)	none (no result: SENP7 inh, SENP8 block-2, SENP6 block, HSP90 inh)
CC(=O)OCC12CC(OC(=O)CC(C)C)C(C)=CC1OC1C(O)C(OC(C)=O)C2(C)C12CO2 (stereo not drawn)	LGR2 antag 101 (no result: SENP7 inh, SENP8 block-2, SENP6 block, HSP90 inh)
NS(=O)(=O)c1ccc(N=Nc2c(O)[nH]c(=S)[nH]c2=O)cc1	none
O=C(Cc1ccccc1)N1C[C@@H]2[C@H](c3ccccc31)[C@H](CO)N2Cc1ccccc1	none (no result: SENP7 inh, SENP8 block-1, SENP8 block-2, SENP6 block, HSP90 inh)
O=C(O)[C@@H]1[C@@H](CO)[C@@H]2Cn3c(ccc(-c4cccnc4)c3=O)[C@H]1N2C(=O)Nc1cc(F)ccc1F	none (no result: SENP7 inh, SENP8 block-1, SENP8 block-2, SENP6 block, HSP90 inh)
CSCCC(c1nnnn1-c1ccc2c(c1)OCCO2)N1CCC(n2c(=O)[nH]c3ccccc32)CC1 (stereo not drawn)	none (no result: SENP7 inh, SENP8 block-2, SENP6 block, HSP90 inh)
O=c1[nH]c2ccccc2n1C1CCN(C(c2cccc3ccccc23)c2nnnn2Cc2ccccc2)CC1 (stereo not drawn)	none (no result: SENP7 inh, SENP8 block-2, SENP6 block, HSP90 inh)
Cc1ccccc1-n1c(/C=C/c2ccccn2)nc2ccccc2c1=O	none
N#Cc1cccc(-c2ccc([C@@H]3[C@H](CO)N4CCCCN(C(=O)Cc5ccccc5)C[C@@H]34)cc2)c1	none (no result: SENP7 inh, SENP8 block-1, SENP8 block-2, SENP6 block, HSP90 inh)
O=C(O)c1nn(Cc2ccc(Cl)cc2)c2ccccc12	none (no result: SENP7 inh, SENP8 block-2, SENP6 block, HSP90 inh)
COC(=O)[C@@H]1[C@@H](CO)[C@@H]2Cn3c(ccc(C4=CCCCC4)c3=O)[C@H]1N2Cc1cccnc1	none (no result: SENP7 inh, SENP8 block-1, SENP8 block-2, SENP6 block, HSP90 inh)
COC(=O)[C@@H]1[C@@H](CO)[C@@H]2Cn3c(ccc(C4=CCCC4)c3=O)[C@H]1N2CC1CCCC1	none (no result: SENP7 inh, SENP8 block-1, SENP8 block-2, SENP6 block, HSP90 inh)
O=c1[nH]c(=S)[nH]c(O)c1N=Nc1ccc2c(c1)OCO2	SENP7 inh 85, SENP8 block-2 82, SENP6 block 89
CCCNC(=O)N1[C@@H]2c3ccc(-c4ccccc4OC)c(=O)n3C[C@H]1[C@H](CO)[C@H]2C(=O)OC	none (no result: SENP7 inh, SENP8 block-1, SENP8 block-2, SENP6 block, HSP90 inh)
Cc1cc2c(C(C)C)c(O)c(O)c(C=O)c2c(O)c1-c1c(C)cc2c(C(C)C)c(O)c(O)c(C=O)c2c1O	SENP8 block-1 39 (no result: SENP7 inh, SENP8 block-2, SENP6 block)
CN1CCN(c2ccc(N)cc2)CC1	SENP8 block-1 51 (no result: LGR2 antag)
